# Data published in PubChem BioAssay (NCI).
# “And” between values parts separate entries of the source, which are not always exact repeats. Identical values can stand only once. This is part of a sample that, as a whole, favours compounds with a hit. Of some 83,000 tested, about 20% had one in any assay.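 Results are percent growth after 48 hours of single-concentration exposure. 100 means growth as in untreated cells, lower positive values show inhibition; negative values down to -100 show cell death.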 The source made the active and inactive calls. The calls were made as follows: active = growth percent below 10; inactive = the rest.
# Tested on: HL-60(TB) leukemia
# Assay: NCI-60 one-dose screen, 48 h (100 = growth as untreated, 0 = no growth, -100 = all killed)
# Conditions: 10 µM unless noted
row,SMILES,growth
1,O=C(Nc1ccc(I)cc1F)c1cc(Br)ccc1O,-31.3% (active)
2,Nc1c2ccccc2nc2ccccc12,21% (inactive) and 9.95% (active) and 47.7% (inactive)
3,COc1cc2cc(Oc3ccc(NC(=O)c4cccc(C(F)(F)F)c4)cc3)c(C)nc2cc1OC,27.8% (inactive)
4,CC1(O)CC(c2nc(-c3ccc4ccc(-c5ccccc5)nc4c3)c3c(N)nccn23)C1 (stereo unspecified),17.5% (inactive)
5,O=C(Nc1cccc2[nH]c(C(F)(F)F)nc12)c1cc(Cl)ccc1Cl,36.4% (inactive)
6,COc1cccc(C2C(C#N)=C(N)Oc3cc4c(cc32)OCO4)c1 (stereo unspecified),-45% (active)
7,O=C1C=C(C(O)c2ccc(O)cc2)C(=O)c2ccccc21 (stereo unspecified),98.4% (inactive)
8,OCC(O)c1nc2ccc3[nH]ncc3c2c2c1CCCC2 (stereo unspecified),-16.9% (active)
9,O=C(/C(=C\c1ccc([N+](=O)[O-])cc1)S(=O)Cc1ccc(Cl)cc1)c1ccc(Cl)cc1 (stereo unspecified),59.4% (inactive)
10,COc1ccc2c(O)c(/C=C3\N=Nc4ncccc43)oc2c1C[C@H]1CCNC[C@H]1F,-45.4% (active)
11,N#CSCC1CC(O)(c2ccccc2)C(c2ccccc2)C(c2ccc(F)cc2)O1 (stereo unspecified),-24.7% (active)
12,COc1ccc(CNC(=O)COc2ccc(/C=N/Nc3nc4ccccc4s3)cc2)cc1,105% (inactive)
13,COc1ccc(-n2c(C)nc3c(c(C)nn3-c3ccccc3)c2=O)cc1,-18.3% (active)
14,O=C(Nc1ccc(Cl)cc1)c1cc(-c2ccc(F)cc2)c2sc(=O)[nH]c2n1,-30.6% (active)
15,COC(=O)[C@H](Cc1cnc[nH]1)NC(=O)[C@@H](NC(=O)Nc1cc(C(F)(F)F)cc(C(F)(F)F)c1)C(C)C,-62.5% [100 µM] (active)
16,CN1CCN(CCCOc2cccc3nc(Nc4ccc(Cl)c(F)c4)ccc23)CC1,61.9% (inactive)

row,SMILES,growth
1,COc1cc(C(=O)NC(=S)NCc2ccncc2)cc(OC)c1OC,89.7% (inactive)
2,COc1cc2c(c(OC)c1OC)CCC(c1cccc(C(=O)Nc3cccc(Br)c3)c1)O2 (stereo unspecified),101% (inactive)
3,CCCNC(=O)Oc1ccc(/C(=C(\C)c2ccccc2)c2ccc(OCCN3CCCCC3)cc2)cc1,63.1% (inactive)
4,Cc1[nH]c2ncnc(Oc3ccc(NC(=O)Nc4ccc(Cl)c(C(F)(F)F)c4)cc3)c2c1C,65.6% (inactive)
5,CC(C)C/C=C/C=C/C(=O)N[C@@H](CC(N)=O)C(=O)N[C@@H]1C(=O)N[C@H](c2ccc(O)cc2)C(=O)N[C@H](CCCN)C(=O)N[C@H]([C@@H](C)O)C(=O)N[C@H](c2ccc(O)cc2)C(=O)N[C@H](c2ccc(O)cc2)C(=O)N[C@H]([C@H](C)O)C(=O)N[C@H](Cc2ccccc2)C(=O)N[C@H](CCCN)C(=O)N[C@H](c2ccc(O[C@H]3O[C@@H](CO)[C@@H](O)[C@@H](O)[C@H]3O[C@@H]3O[C@H](CO)[C@H](O)[C@H](O)[C@@H]3O)cc2)C(=O)N[C@H]([C@H](C)O)C(=O)N[C@H](c2ccc(O)cc2)C(=O)NCC(=O)N[C@H](CC(C)C)C(=O)N[C@H](C)C(=O)N[C@H](c2ccc(O)c(Cl)c2)C(=O)O[C@@H]1C(N)=O,72.1% (inactive)
6,COC1/C=C/OC2(C)Oc3c(C)c(O)c4c(O)c(c(/C=N/Nc5ccc([N+](=O)[O-])cc5[N+](=O)[O-])c(O)c4c3C2=O)NC(=O)C(C)=C/C=C/C(C)C(O)C(C)C(O)C(C)C(OC(C)=O)C1C (stereo unspecified),-1.29% (active)
7,Cc1cc(NCc2cc(Nc3ccnc4cc(Cl)ccc34)ccc2F)nc(N2CCN(c3ccccc3)CC2)n1,-40.7% (active)
8,CCN(CC)CCNC(=O)n1cc(-c2ccncc2)c(-c2cc(Cl)cc(OC)c2)n1,78% (inactive)
9,CC(=O)c1c(-c2ccc(OC(F)(F)F)cc2)nc2ccccn12,115% (inactive)
10,CCN(CC)C(Cl)=Nc1ccc(Cl)cc1,99.3% (inactive)
11,Cc1ccc(S(=O)(=O)n2ccnc2)cc1,124% (inactive)
12,CN1CCN(CCCN2c3ccccc3Sc3ccc(Cl)cc32)CC1,98.9% (inactive) and 50.7% (inactive)
13,Cc1c(C(=O)/C=C/c2csc3ccccc23)[n+](=O)c2ccccc2n1[O-],67.7% (inactive)
14,O=[N+]([O-])c1ccc(NC2CCCCC2)nc1,110% (inactive)
15,CC(=O)Nc1c(I)c(NC(C)=O)c(I)c(C(=O)O)c1I,92.4% (inactive) and 95.8% (inactive)
